Results filed as inconclusive are left out. Values without a mark were called inactive. Activity calls are given as the source filed them. Calls follow the shape of the dose curve; as a rule, active = well fitted inhibition curve with a large enough effect; inconclusive = small, poorly fitted or top-dose-only effect; inactive = flat fitted curve, though single readings scatter.
Legend:
[1] = Drug repurposing screens with cells derived from glioblastoma tumor samples (AID 1345199); conditions: GBM patient neurospheres viability, ATP luminescence, 48 h; also: nearly all actives have a fitted effect of over 40% in size
How it was run: (§1)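 Four patient lines of CD133+ GBM neurospheres were screened at several concentrations; hits were retested in those lines plus three slower-growing GBM lines, using 48-hour treatment and ATP-based viability.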

astro = control astrocytes; assay: as above; conditions: viability, ATP luminescence, 48 h; series mostly up to 45.9 µM
How it was run: as §1

[2] = at 45.9 µM (top of the series), tumour line B
[3] = at 45.9 µM (top of the series), tumour line D
[4] = at 46 µM (top of the series), tumour line A
[5] = at 46.1 µM (top of the series), tumour line C
% is scaled to controls: 0 for no effect and ±100 for the full control effect; potency is read from the fitted curve at half-maximal effect.

SMILES: OCCO[C@@H]1[C@@H](O)[C@H](O)[C@@H](CO)O[C@@H]1O
- activity, negative = cell killing [1, 2]: -12.3%
- activity, negative = cell killing [1, 3]: -11.5%
- activity, negative = cell killing [1, 4]: -14.9%
- activity, negative = cell killing [1, 5]: -19.4%

SMILES: C=CCSSSCC=C
- activity, negative = cell killing [1, 2]: -7.75%
- activity, negative = cell killing [1, 3]: -21.3%
- activity, negative = cell killing [1, 4]: -14.2%
- activity, negative = cell killing [1, 5]: -8.17%

SMILES: CN(C)CCCN1c2ccccc2C(C)(C)c2ccccc21
- activity, negative = cell killing [1, 5]: 1.86%
- Potency ([1]; tumour line A): 14.1 µM (active)

SMILES: CC(=O)OCC(=O)[C@@]1(O)CC[C@H]2[C@@H]3C[C@H](C)C4=CC(=O)C=C[C@]4(C)[C@H]3[C@@H](O)C[C@@]21C
- activity, negative = cell killing [1, 2]: -16.5%
- activity, negative = cell killing [1, 3]: -18.9%
- activity, negative = cell killing [1, 4]: -15.4%
- activity, negative = cell killing [1, 5]: 1.15%

SMILES: COC(=O)CCC(=O)CN
- activity, negative = cell killing [1, 2]: -21.7%
- activity, negative = cell killing [1, 3]: -18.7%
- activity, negative = cell killing [1, 4]: -28.4%
- activity, negative = cell killing [1, 5]: -13.1%

SMILES: COc1cc([C@@H]2c3cc4c(cc3[C@@H](O[C@@H]3O[C@@H]5CO[C@@H](C)O[C@H]5[C@H](O)[C@H]3O)[C@H]3COC(=O)[C@H]23)OCO4)cc(OC)c1O
- activity, negative = cell killing [1, 3]: -20.4%
- activity, negative = cell killing [1, 5]: -16.4%

SMILES: CC(=O)OCC(=O)[C@@]12OC3(CCCC3)O[C@@H]1C[C@H]1[C@@H]3CCC4=CC(=O)C=C[C@]4(C)[C@@]3(F)[C@@H](O)C[C@@]12C
- activity, negative = cell killing [1, 2]: -7.71%
- activity, negative = cell killing [1, 3]: -10.7%
- activity, negative = cell killing [1, 5]: 3.06%

SMILES: CC[C@H]1OC(=O)[C@H](C)[C@@H](O[C@H]2C[C@@](C)(OC)[C@@H](O)[C@H](C)O2)[C@H](C)[C@@H](O[C@@H]2O[C@H](C)C[C@H](N(C)C)[C@H]2O)[C@](C)(O)C[C@@H](C)/C(=N\OCOCCOC)[C@H](C)[C@@H](O)[C@]1(C)O
- activity, negative = cell killing ([1]; at 20 µM (top of the series), tumour line C): -5.57%
- activity, negative = cell killing ([1]; at 21.2 µM (top of the series), tumour line B): -9.58%
- activity, negative = cell killing ([1]; at 21.2 µM (top of the series), tumour line D): -24%
- activity, negative = cell killing ([1]; at 21.3 µM (top of the series), tumour line A): -24.2%
- Potency (astro): inactive

Reference: PubChem BioAssay (NCATS)
